Experimental findings from PubChem BioAssay are described below.

Assay [1] is described as follows: antimalarial activity against Dd2 strain (AID 2302;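 active = growth inhibition above 50% at the single 2 µM test dose, taken to imply half-maximal potency below 2 µM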;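 also: 0% = DMSO untreated growth and 100% = chloroquine plus artemisinin killed control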). Conditions: P. falciparum Dd2 in RBCs, LDH growth readout, 72 h; at 2 µM; active compounds read high.
The nature of assay [2]: human hepatoma cell viability loss – ATP luminescence, cytotoxicity control for P. falciparum antimalarial project, primary screen (AID 2303;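 active = inhibition above 50%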;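 also: 0% = DMSO wells and 100% = digitonin-killed cells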). Conditions: HepG2 viability, 24-48 h, at 10 µM, active compounds read high.
Assay [3] addresses L-lactate dehydrogenase (Plasmodium falciparum (isolate CDC / Honduras)) (UniProt Q27743). The assay is described as follows: PfLDH activity inhibition – cell lysate, 3D7 strain, counter-screen for P. falciparum growth inhibition project (AID 2304).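 Also: 0% = vehicle and 100% = reference inhibitor.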 Conditions: P. falciparum 3D7 crude extract, LDH APAD/NBT absorbance; at 2 µM; active compounds read high. Background: Counterscreens check selectivity or assay interference.

Assay [4] is described as follows: inhibition of 3D7 malaria parasite growth – strain 3D7 (AID 2306).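 Also: 0% = DMSO wells and 100% = chloroquine plus artemisinin control wells.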 To be noted: P. falciparum 3D7 erythrocytic growth, LDH absorbance, 72 h; at 2 µM; active compounds read high.
The target of assay [5] is Calcium-dependent protein kinase 1 (Plasmodium falciparum (isolate 3D7)) (UniProt P62344). The assay is described as follows: PfCDPK1 kinase inhibitors, biochemical, TCAMS library (AID 1159585; cut-off not given, nearly all actives have IC50 up to about 0.98 µM;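 also: inhibitors leave more ATP so luminescence rises with inhibition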). Conditions: recombinant PfCDPK1, Kinase-Glo ATP depletion luminescence.
For assay [6], the target named is Plasmodium falciparum protein kinase 6 (PK6, PF3D7_1337100) (UniProt Q8IDW1). The assay is described as follows: PfPK6 kinase inhibitors, biochemical, TCAMS library (AID 1159586). Conditions: recombinant PfPK6, Kinase-Glo ATP depletion luminescence. In general terms: Kinase-Glo reads ATP consumption through a luciferase reaction.
Assay [7] has as its target Protein kinase 7 (PK7), Plasmodium falciparum 3D7 (PF3D7_0213400) (UniProt Q7YTF7). The assay can be described thus: inhibition of Plasmodium PK7 catalytic activity – biochemical, TCAMS antimalarial set, Kinase-Glo luminescence (AID 1159587). To be noted: recombinant PfPK7, Kinase-Glo ATP depletion luminescence.
Assay [8] deals with Calcium-dependent protein kinase 4 (Plasmodium falciparum (isolate 3D7)) (UniProt Q8IBS5). The assay is described as follows: PfCDPK4 kinase inhibitors, biochemical, TCAMS library (AID 1159588; cut-off not given, nearly all actives have IC50 up to about 0.91 µM). To be noted: recombinant PfCDPK4, Kinase-Glo ATP depletion luminescence.

Unmarked numbers belong to inactive results. For some of these results: Results with a measured potency or affinity are listed apart. Active and inactive are the calls of the source. Unless noted, no rule for the calls is given here.

Chain of Calcium-dependent protein kinase 4 (Plasmodium falciparum (isolate 3D7)) (Q8IBS5 whole entry, looked up): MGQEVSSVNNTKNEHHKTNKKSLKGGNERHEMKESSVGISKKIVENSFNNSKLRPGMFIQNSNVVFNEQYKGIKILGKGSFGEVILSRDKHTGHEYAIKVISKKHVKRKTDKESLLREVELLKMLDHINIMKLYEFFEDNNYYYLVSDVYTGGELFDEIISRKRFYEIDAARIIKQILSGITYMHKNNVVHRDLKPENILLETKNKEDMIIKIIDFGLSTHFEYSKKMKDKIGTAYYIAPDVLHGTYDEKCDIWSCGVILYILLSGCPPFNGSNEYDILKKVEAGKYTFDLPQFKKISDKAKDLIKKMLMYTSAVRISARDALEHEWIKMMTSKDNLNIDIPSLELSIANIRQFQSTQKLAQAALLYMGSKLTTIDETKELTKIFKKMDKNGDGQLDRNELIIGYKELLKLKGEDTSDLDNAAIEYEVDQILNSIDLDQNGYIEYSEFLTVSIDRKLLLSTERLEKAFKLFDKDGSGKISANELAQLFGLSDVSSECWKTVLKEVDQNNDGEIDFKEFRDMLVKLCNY
Chain of L-lactate dehydrogenase (Plasmodium falciparum (isolate CDC / Honduras)) (Q27743 whole entry, looked up): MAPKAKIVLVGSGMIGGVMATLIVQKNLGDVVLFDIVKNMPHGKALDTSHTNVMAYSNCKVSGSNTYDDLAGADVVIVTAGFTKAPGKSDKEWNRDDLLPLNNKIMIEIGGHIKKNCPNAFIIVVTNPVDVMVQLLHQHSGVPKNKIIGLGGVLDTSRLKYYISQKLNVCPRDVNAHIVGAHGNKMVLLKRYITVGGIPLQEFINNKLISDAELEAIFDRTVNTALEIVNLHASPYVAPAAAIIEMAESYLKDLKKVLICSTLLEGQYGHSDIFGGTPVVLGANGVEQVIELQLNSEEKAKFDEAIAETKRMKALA
Chain of Calcium-dependent protein kinase 1 (Plasmodium falciparum (isolate 3D7)) (P62344 whole entry, looked up): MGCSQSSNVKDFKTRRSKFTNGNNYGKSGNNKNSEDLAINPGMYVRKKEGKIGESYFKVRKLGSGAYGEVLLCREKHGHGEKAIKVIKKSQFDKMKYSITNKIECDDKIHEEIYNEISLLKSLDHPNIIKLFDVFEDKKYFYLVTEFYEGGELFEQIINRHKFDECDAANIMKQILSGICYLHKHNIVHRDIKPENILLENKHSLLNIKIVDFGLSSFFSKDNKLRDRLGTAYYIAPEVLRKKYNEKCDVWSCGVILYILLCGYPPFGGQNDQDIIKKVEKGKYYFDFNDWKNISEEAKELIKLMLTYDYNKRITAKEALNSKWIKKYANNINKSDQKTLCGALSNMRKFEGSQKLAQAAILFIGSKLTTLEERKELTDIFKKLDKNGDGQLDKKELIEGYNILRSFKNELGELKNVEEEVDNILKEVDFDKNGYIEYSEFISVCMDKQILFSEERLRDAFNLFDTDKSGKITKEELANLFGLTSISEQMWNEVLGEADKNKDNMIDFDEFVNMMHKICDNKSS
Chain of Protein kinase 7 (PK7), Plasmodium falciparum 3D7 (PF3D7_0213400) (Q7YTF7 1-343): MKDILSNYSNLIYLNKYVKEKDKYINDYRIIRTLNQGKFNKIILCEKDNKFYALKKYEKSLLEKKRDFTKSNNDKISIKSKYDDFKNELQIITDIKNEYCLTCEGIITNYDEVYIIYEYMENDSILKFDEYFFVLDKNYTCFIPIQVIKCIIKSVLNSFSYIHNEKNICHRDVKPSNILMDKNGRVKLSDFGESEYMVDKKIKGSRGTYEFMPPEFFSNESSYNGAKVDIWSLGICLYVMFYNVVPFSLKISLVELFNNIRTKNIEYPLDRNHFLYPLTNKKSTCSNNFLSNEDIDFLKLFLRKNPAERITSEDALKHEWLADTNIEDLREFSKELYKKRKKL
Chain of Plasmodium falciparum protein kinase 6 (PK6, PF3D7_1337100) (Q8IDW1 1-305): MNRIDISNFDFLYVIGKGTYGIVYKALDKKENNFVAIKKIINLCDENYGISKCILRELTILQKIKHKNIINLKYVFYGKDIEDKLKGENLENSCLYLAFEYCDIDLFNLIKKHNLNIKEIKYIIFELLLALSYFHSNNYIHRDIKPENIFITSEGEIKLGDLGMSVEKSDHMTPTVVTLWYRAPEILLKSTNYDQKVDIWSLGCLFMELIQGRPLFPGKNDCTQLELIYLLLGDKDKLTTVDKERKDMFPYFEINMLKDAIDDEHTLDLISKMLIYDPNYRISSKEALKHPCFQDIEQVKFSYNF

Consider `CCn1ncc(Cl)c1CN(C)S(=O)(=O)c1ccc(Br)cc1`, for which the growth inhibition is 70% (active) in assay [1] and 90% (active) in assay [4]. Also, the results for the inhibition in assay [2] and in assay [3] were 9% and 4%, respectively. For the same molecule, the result in assay [5], in assay [6], in assay [7] and in assay [8] was inactive.

`CCCc1cc2c3c(N)nc(N)nc3ccc2n1C(CC)CC`: the growth inhibition is 73% (active) in assay [1] and 102% (active) in assay [4]. Further, the inhibition (usually the change of the read-out against control, counted positive when it falls) was 70% (active) in assay [2] and -1% in assay [3]. Besides, the outcome in assay [5], in assay [6], in assay [7] and in assay [8] was inactive.

Consider `Cc1cc(F)ccc1-c1nc(NCC(O)CNCCc2ccccc2)nc2c1ccc(=O)n2-c1c(F)cccc1F` (stereo not given), for which the growth inhibition in assay [1] and in assay [4] was 100% (active) each time. Moreover, the inhibition in assay [2] is 25%; in assay [3] it was -5%. Further, the result in assay [5], in assay [6], in assay [7] and in assay [8] was inactive.

Take `COC(=O)c1cc2cccc(NC[C@@H](C)NC[C@H](O)c3cccc(Cl)c3)c2[nH]1`: the growth inhibition in assay [1] was 99% (active); in assay [4], 98% (active). For the same molecule, the figures for the inhibition in assay [2] and in assay [3] were -8% and -3%, respectively. The outcome in assay [5], in assay [6], in assay [7] and in assay [8] was inactive.

`O=c1[nH]c2c(cc1CNC1CCCCC1)c(-c1ccc(F)cc1)nn2-c1ccccc1`: the growth inhibition is 88% (active) in assay [1] and 99% (active) in assay [4]. Further, the inhibition in assay [2] is 8%; in assay [3] it was 6%. In addition, the outcome in assay [5], in assay [6], in assay [7] and in assay [8] was inactive.

Regarding `CC(CN1CCN(C)CC1)C(=O)Nc1cccc(-c2cccc(-c3nc4ccc(F)cc4[nH]3)c2)c1` (stereo not given), the growth inhibition in assay [1] is 78% (active); in assay [4], 101% (active). Also, the inhibition in assay [2] is 23%; in assay [3], -2%. Also, the outcome in assay [5], in assay [6], in assay [7] and in assay [8] was inactive.

`CCCNCc1ccc(-c2ccc(CN(CCOC)C(=O)/C=C/c3ccccc3C)cc2)nc1`: the growth inhibition is 39% in assay [1] and 95% (active) in assay [4]. In addition, the inhibition in assay [2] is 13%; in assay [3], 2%. Also, the outcome in assay [5], in assay [6], in assay [7] and in assay [8] was inactive.

For `COc1ccc(CNCc2ccccc2)cc1-c1ccc(S(=O)(=O)NCCN2CCCC2)c(C)c1`, the growth inhibition in assay [1] is 50% (active); in assay [4] it was 99% (active). The inhibition in assay [2] was 33%; in assay [3], 3%. For the same molecule, the result in assay [5], in assay [6], in assay [7] and in assay [8] was inactive.

With `ON=C(c1nc2ccccc2[nH]1)c1nc2ccccc2[nH]1`, the growth inhibition in assay [1] is 68% (active); in assay [4], 93% (active). The inhibition in assay [2] was 36%; in assay [3], 6%. Moreover, the result in assay [5], in assay [6], in assay [7] and in assay [8] was inactive.

`CC(C)(C)C/C=C\c1ccc(C(=O)NCC2CC2)cc1`: the growth inhibition is 88% (active) in assay [1] and 94% (active) in assay [4]. Also, the inhibition in assay [2] is 0%; in assay [3], -2%. The result in assay [5], in assay [6], in assay [7] and in assay [8] was inactive.

Take `CCCCCCCN(Cc1ccc(OC(C)(C)C(=O)OCC)cc1)C(=O)Nc1ccccc1OC(F)(F)F`: the results for the growth inhibition in assay [1] and in assay [4] were 68% (active) and 95% (active), respectively. Also, the inhibition in assay [2] was -2%; in assay [3], 3%. Moreover, the outcome in assay [5], in assay [6], in assay [7] and in assay [8] was inactive.

With `CN(CCCNCc1ccc2ccccc2c1)CCCNCc1ccc2ccccc2c1`, the growth inhibition in assay [1] is 79% (active); in assay [4] it was 100% (active). For the same molecule, the results for the inhibition in assay [2] and in assay [3] were 100% (active) and 1%, respectively. In addition, the result in assay [5], in assay [6], in assay [7] and in assay [8] was inactive.

As for `CCCCN(CCCC)Cc1cc2ccccc2cc1O`, the results for the growth inhibition in assay [1] and in assay [4] were 98% (active) and 100% (active), respectively. Besides, the inhibition in assay [2] was 9%; in assay [3] it was -6%. The outcome in assay [5], in assay [6], in assay [7] and in assay [8] was inactive.

Consider `CCC(C)NS(=O)(=O)c1ccc2nc(Nc3ccc(C)cc3)n([C@H](C)C(C)(C)C)c2c1` (stereo not given in full), for which the growth inhibition in assay [1] and in assay [4] was 98% (active) throughout. Moreover, the inhibition in assay [2] is 2%; in assay [3], 0%. Besides, the outcome in assay [5], in assay [6], in assay [7] and in assay [8] was inactive.

As for `O=C(Nc1cccc(-c2csc(-c3nc4ccccc4[nH]3)c2)c1)c1ccncc1`, the growth inhibition in assay [1] was 61% (active); in assay [4], 101% (active). Also, the figures for the inhibition in assay [2] and in assay [3] were 64% (active) and -1%, respectively. Also, the outcome in assay [5], in assay [6], in assay [7] and in assay [8] was inactive.

Turning to `Cc1cccn2c(=O)c3cc(C(=O)NC4CCCCC4)c(=N)n(CCCn4ccnc4)c3nc12`, the growth inhibition in assay [1] is 8%; in assay [4] it was 102% (active). Moreover, the inhibition in assay [2] is 1%; in assay [3], -1%. The result in assay [5], in assay [6], in assay [7] and in assay [8] was inactive.

Take `O=C(NCc1cccc(CN2CCOCC2)c1)c1cc(Br)cc(N2CCN(c3ccncc3)CC2)c1`: the growth inhibition in assay [1] is 29%; in assay [4], 99% (active). Also, the inhibition in assay [2] is 25%; in assay [3], -2%. Also, the outcome in assay [5], in assay [6], in assay [7] and in assay [8] was inactive.

With `c1ccc2sc(Sc3ncnc4sccc34)nc2c1`, the growth inhibition in assay [1] and in assay [4] was 100% (active) in each case. Besides, the results for the inhibition in assay [2] and in assay [3] were 7% and 2%, respectively. Moreover, the result in assay [5], in assay [6], in assay [7] and in assay [8] was inactive.

As for `O=C1CCCN1CCCNCc1ccc(-c2cccc(-c3nc4ccc(F)cc4[nH]3)c2)cc1`, the growth inhibition is 8% in assay [1] and 101% (active) in assay [4]. Further, the inhibition in assay [2] is 12%; in assay [3], -1%. For the same molecule, the result in assay [5], in assay [6], in assay [7] and in assay [8] was inactive.

Turning to `COc1ccc(S(=O)(=O)NC2CCN(CCCOc3ccnc4cc(Cl)ccc34)C2)cc1OC` (stereo not given), the growth inhibition is 56% (active) in assay [1] and 91% (active) in assay [4]. Further, the inhibition was 8% in assay [2] and 1% in assay [3]. For the same molecule, the outcome in assay [5], in assay [6], in assay [7] and in assay [8] was inactive.
